# Laboratory results reported in PubChem BioAssay (NCATS).
# Inconclusive results are not listed. Unmarked numbers belong to inactive results. Active and inactive are the calls of the source. Calls come from the whole dose curve; as a rule, active = well fitted inhibition curve with a large enough effect; inconclusive = small, poorly fitted or top-dose-only effect; inactive = no such curve, though single readings can be large or run the other way.
# Assay: Primary fluorescence-based thiol-reactive (MSTI) qHTS assay for identification of artifact compounds. (AID 1845221); note: nearly all actives have a fitted effect of over 65% in size;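 for activity change, negative = thiol reactive: thiol-reactive compounds lower the probe fluorescence signal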
# Conditions: MSTI thiol-reactivity probe, 1 h; series mostly up to 53.8 µM; activity change, negative = thiol reactive: at the top concentration
# Summary of the method: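 Thiol-reactive compounds detected by quenching of 4 uM MSTI fluorescence (525/598 nm) after 1 h room-temperature dark incubation in PBS pH 7.4, 2% DMSO. qHTS titration; percent inhibition Hill-fitted against Acetyl-MSTI/MSTI controls.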
# Potency is the fitted concentration of half-maximal effect.
Structure (SMILES),"activity change, negative = thiol reactive",Potency
CC(=O)O[C@H]1CC[C@@]2(CI)C(=CC[C@@H]3[C@@H]2CC[C@]2(C)[C@@H]([C@H](C)CCCC(C)C)CC[C@@H]32)C1,-0.863% [at 11.5 µM],–
c1ccc(Cc2ncc3c(n2)CCNCC3)cc1,-1.59%,–
CC[C@H](/C=C/[C@@H](C)[C@H]1CC[C@H]2[C@@H]3CC=C4C[C@@H](O)CC[C@]4(C)[C@H]3CC[C@]12C)C(C)C,-7.95% [at 6.41 µM],–
O=C(/C=C/c1ccc(O)cc1)OCC1=C[C@@H](O)[C@@H]2C=CO[C@@H](O[C@@H]3O[C@H](CO)[C@@H](O)[C@H](O)[C@H]3O)[C@H]12,–,5.82 µM (active)
C=CC(C)(O)CC/C=C(\C)C(=O)OCC1OC(OC2CCC3(C)C(CCC4(C)C3CC=C3C5CC(C)(C)C(O)CC5(C(=O)O)CCC34C)C2(C)C)C(O)C(OC2OC(CO)C(O)C(OC3OC(CO)C(O)C(OC4OC(COC5OC(CO)C(O)C(O)C5O)C(O)C(O)C4O)C3O)C2O)C1O (configuration not stated),67.6% [at 11.5 µM],–
CC1=C(CC(=O)O)c2cc(F)ccc2C1=Cc1ccc(S(C)(=O)=O)cc1,17.8%,–
CC1(C)CC[C@]2(C(=O)O[C@@H]3O[C@H](CO)[C@@H](O)[C@H](O)[C@H]3O)CC[C@]3(C)C(=CCC4[C@@]5(C)C[C@@H](O)[C@H](O)C(CO)(CO)C5CC[C@]43C)C2[C@@H]1O (some centres not stated),35% [at 25.6 µM],–
NS(=O)(=O)NCCNc1nonc1C(=Nc1ccc(F)c(Br)c1)NO,–,inactive
COc1cc(CCc2ccccc2)c(C(=O)O)c2c1CC(C(C)(C)O)O2 (configuration not stated),-7.7%,–
C[C@@H]1CC[C@]2(C)C3(C)CC[C@@]2(OC3=O)[C@@]12C[C@H](c1ccoc1)OC2=O,28.2%,–
COC(=O)CC[C@@H](C)[C@H]1CC[C@H]2[C@@H]3CC(=O)[C@H]4C[C@H](OC(C)=O)CC[C@]4(C)[C@H]3CC[C@]12C,3.86%,–
C[C@@H]1O[C@@H](O[C@H]2[C@H](OC(=O)C34CCC5(C)C(=CCC6C7(C)CC(O)C(O[C@@H]8O[C@H](C(=O)O)[C@@H](O)[C@H](O)[C@H]8O)C(C)(C(=O)O)C7CCC65C)C3CC(C)(C)CC4O)O[C@H](C)[C@@H](O)[C@@H]2O)[C@H](O)[C@@H](O[C@@H]2OC[C@](O)(CO)[C@H]2O[C@@H]2O[C@H](CO)[C@@H](O)[C@H](O)[C@H]2O)[C@H]1O (some centres not stated),44.4% [at 11.5 µM],–
CC1(O)CCC2C(C(=O)O)=COC(OC3OC(CO)C(O)C(O)C3OC(=O)/C=C/c3ccc(O)cc3)C21 (configuration not stated),–,3.27 µM (active)
C[C@@H]1O[C@@H](OC[C@H]2O[C@@H](OCCc3ccccc3)[C@H](O)[C@@H](O)[C@@H]2O)[C@H](O)[C@H](O)[C@H]1O,–,2.6 µM (active)
C[C@@H]1CCC2C(C)(C)[C@H](O)CC[C@]2(C)[C@@]12Cc1c(O)cc3c(c1O2)CN(CCO)C3=O (some centres not stated),38.4% [at 25.6 µM],–
O=C(C1CC1)N1CC[C@@H](Cc2n[nH]c(=O)n2-c2ccc(-c3ccc4occc4c3)cc2)C1,49.7% [at 25.6 µM],–
C=C1CC[C@H]2[C@@](C)(CCC[C@@]2(C)C(=O)O)[C@@H]1CCC(C)CCO (some centres not stated),40.9%,–
COc1ccc(C(O[C@@H]2O[C@H](CO)[C@@H](O)[C@H](O)[C@H]2O)C(CO)Oc2ccc(/C=C/CO)cc2OC)cc1O (some centres not stated),–,5.19 µM (active)
C[C@@H]1C[C@H](O)/C=C/[C@H](O)[C@@H](O)CC(=O)O1,7.92%,–
C=C(C)C1CC2(CO)C(=CC1=O)CCC(O)C2C (configuration not stated),-12.9%,–
C[C@@H]1O[C@@H](O[C@@H]2[C@@H](O)[C@H](O[C@@H]3[C@@H](O)[C@@H](O)[C@H](O[C@H]4[C@H](OC(=O)[C@]56CCC(C)(C)C[C@H]5C5=CCC7[C@@]8(C)C[C@H](O)[C@H](O[C@@H]9O[C@@H](C)[C@H](O)[C@@H](O)[C@H]9O)[C@@](C)(CO)C8CC[C@@]7(C)[C@]5(C)C[C@H]6O)O[C@H](C)[C@H](O)[C@@H]4O)O[C@H]3C)OC[C@H]2O)[C@H](O)[C@H](O)[C@H]1O (some centres not stated),292% [at 11.5 µM],–
C=C1CCC2C(C)(C)C(O)CCC2(C)C1CCC(C)CCOC(=O)CCC(=O)O (configuration not stated),-23.4% [at 25.6 µM],–
OCc1ccccc1O[C@@H]1O[C@H](CO)[C@@H](O)[C@H](O)[C@H]1O,–,23.8 µM (active)
COc1cc(CC(COC2OC(CO)C(O)C(O)C2O)c2cc(/C=C/CO)cc(OC)c2O)ccc1O (configuration not stated),–,9.22 µM (active)
CC(/C=C/C1(O)C2(C)COC1(C)CC(=O)C2)O[C@@H]1O[C@H](CO)[C@@H](O)[C@H](O)[C@H]1O (some centres not stated),–,10.3 µM (active)
CN1C(=O)c2ccccc2-n2c(nc3ccccc3c2=O)[C@@]12O[C@H]2c1ccccc1,-5.27%,–
CC1OC(OC2C(C)OC(OC3C(OC(=O)/C=C/c4ccc(O)cc4)C(CO)OC(OC4(COC(=O)/C=C/c5ccc(O)cc5)OC(CO)C(O)C4O)C3OC3OCC(O)(CO)C3O)C(O)C2O)C(O)C(O)C1O (configuration not stated),1.76% [at 11.5 µM],–
